About 83,000 compounds went through this panel and 20% of them were active in at least one assay; those are over-represented in the sample as a whole.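 The test compound was applied at a single concentration to cells in 96-well plates for 48 hours, and percent growth was recorded.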 A number with no mark means an inactive call. The source made the active and inactive calls. Rule for the calls: active = growth percent below 10; inactive = the rest.

What all share (assay): NCI-60 one-dose screen, 48 h (100 = growth as untreated, 0 = no growth, -100 = all killed)
Common to all, as to settings: 10 µM unless noted

In assay [1] the test system is SR leukemia.
For assay [2], the system named is RPMI-8226 leukemia.
In assay [3] the test system is OVCAR-8 ovarian.
In assay [4] the test system is OVCAR-5 ovarian.
For assay [5], the system named is OVCAR-4 ovarian.
Assay [6] relates to SK-OV-3 ovarian.
Assay [7] deals with IGROV1 ovarian.
Assay [8] relates to OVCAR-3 ovarian.
In assay [9] the test system is HS 578T breast.
The subject of assay [10] is NCI/ADR-RES ovarian.
For assay [11], the system named is T-47D breast.
Assay [12] deals with BT-549 breast.
Assay [13] concerns MDA-MB-435 melanoma.
Assay [14] has as its system SW-620 colon.
The subject of assay [15] is MCF7 breast.
The test system of assay [16] is HCT-116 colon.
Assay [17] deals with HCC-2998 colon.
In assay [18] the test system is KM12 colon.

Consider `Oc1ccccc1/C=N/N=C\c1ccccc1Cl`, for which the growth in assay [1] was 82.4%; in assay [2], 102%; in assay [3] it was 95.2%; in assay [4], 115%; in assay [5] it was 93.4%; in assay [6], 96%. Further, the growth in [7] was 70.3%; in [8] it was 84.1%; in [9], 105%; in assay [10] it was 95.2%; in assay [11], 67.1%; in [12] it was 86.2%. For the same molecule, the growth was 107% in [13]; 94.6% in assay [14]; 54.1% in assay [15]; 100% in [16]; 100% in assay [17]; 88.4% in assay [18].

Consider `COc1ccc(Cn2cc3c(c2-c2ccccc2)CCc2cnoc2-3)cc1OC`, for which the growth in assay [1] is 18.4%; in assay [2] it was 22.6%; in assay [3], 38.9%; in assay [4], 75.6%; in assay [5], 41.5%; in assay [6] it was 8.39% (active). The growth in assay [7] is 37.7%; in assay [8] it was 13.8%; in assay [9], 5.72% (active); in assay [10], 6.32% (active); in [11] it was 28.3%; in assay [12] it was 45.8%. Besides, the growth in assay [13] was -33.9% (active); in assay [14], 25.2%; in assay [15] it was 11.4%; in assay [16], 22.8%; in assay [17] it was 37.4%; in assay [18], 29.2%.

Consider `O=c1[nH]c(=S)[nH]c(O)c1/C=C1\C=Nc2ccccc21`, for which the growth in assay [1] is 5.51% (active); in [2], 72.2%; in assay [3], 48.6%; in assay [4] it was 96%; in assay [5], 91.9%; in [6], 104%. The growth in assay [7] was 40.3%; in assay [8] it was 33.3%; in assay [9] it was 71.7%; in assay [10] it was 87.9%; in assay [11], 98.4%; in assay [12], 76.9%. Moreover, the growth in assay [13] is 47.3%; in assay [14], 36.2%; in assay [15], 62.2%; in assay [16], 39.5%; in assay [17] it was 99.6%; in assay [18], 47.7%.

On to `CC1=C(C)C[C@]2(C(=O)O[C@H]3CCCC[C@@H]32)[S@](=O)C1`, for which the growth in assay [1] is 92.3%; in [2], 111%; in assay [3], 105%; in assay [4], 114%; in assay [5], 106%; in assay [6], 110%. The growth in assay [7] was 113%; in assay [8], 107%; in [9] it was 107%; in assay [10] it was 104%; in [11] it was 105%; in assay [12] it was 91.6%. Moreover, the growth in [13] is 103%; in assay [14], 110%; in assay [15], 95%; in assay [16] it was 108%; in assay [17] it was 95%; in assay [18] it was 101%.

Turning to `O=C(CCl)NC1c2ccccc2Oc2ccccc21`, the growth in assay [1] was 33.7%; in assay [2], 50.1%; in [3] it was 61.2%; in [4], 83.9%; in [5] it was 56.5%; in assay [6], 85.6%. Moreover, the growth in assay [7] is 46.1%; in assay [8], 68.6%; in assay [9], 97.4%; in assay [10], 101%; in [11] it was 65.9%; in assay [12], 55.2%. Moreover, the growth in assay [13] was 62.7%; in assay [14], 57.1%; in assay [15] it was 45.8%; in assay [16], 45.9%; in assay [17], 111%; in [18] it was 82.6%.

For `O=C(C(=O)N1CCOCC1)c1ccc(O[C@H]2O[C@H](CO)[C@@H](O)[C@H](O)[C@@H]2O)cc1`, the growth was 94.6% in [1]; 96.8% in assay [2]; 109% in assay [3]; 98.6% in assay [4]; 105% in assay [5]; 106% in [6]. In addition, the growth is 106% in [7]; 121% in assay [8]; 183% in assay [9]; 105% in [10]; 107% in [11]; 99.3% in assay [12]. For the same molecule, the growth in assay [13] was 108%; in [14], 107%; in [15], 100%; in assay [16] it was 96.6%; in [17], 79%; in assay [18], 110%.

With `CCCCCCCCCCCCCCCCCC1=NCCN1CCNC(C)=O`, the growth was 19.3% in assay [1]; 91% in assay [2]; 98.2% in assay [3]; 91.7% in [4]; 95.2% in assay [5]; 107% in assay [6]. In addition, the growth in assay [7] is 91.1%; in [8] it was 94.7%; in assay [9] it was 110%; in assay [10], 98.2%; in assay [11], 85.8%; in [12], 99.1%. In addition, the growth in [13] is 103%; in [14], 107%; in assay [15] it was 79.2%; in assay [16], 69.1%; in assay [17] it was 92.3%; in assay [18] it was 73.4%.

As for `CCC(C)(C)c1ccc(OCCCCCCN2CCNCC2)cc1`, the growth in assay [1] is -2.78% (active); in [2], -16.4% (active); in [3], 75.2%; in assay [4], 91.6%; in assay [5] it was 70%; in [6] it was 101%. For the same molecule, the growth is 87.3% in assay [7]; 69.4% in [8]; 64.2% in [9]; 76.4% in assay [10]; 40% in [11]; 89.1% in [12]. The growth in assay [13] is 25.9%; in assay [14] it was -10.4% (active); in assay [15] it was 4.81% (active); in [16], 6.39% (active); in assay [17], -13.5% (active); in [18], 25.2%.

Values taken from PubChem BioAssay (NCI).
